ELG1 DNA repair = blocks ELG1-dependent DNA repair in HEK293T cells. 330,000 compounds, 2.3% hits. Potency, µM (series often up to 46.1 µM), for the others: at the top dose activity change, negative = inhibition, hits mostly inhibitors. HEK293T ELG1-luciferase reporter, luminescence, 16 h; DNA damage induced by 5-fluorouridine; further: potency means the concentration at half of the fitted maximal effect; nearly all actives have a fitted effect of over 55% in size
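Quantitative HTS, concentration-response format. 2,000 cells/well co-treated with 5-fluorouridine and compound, 16 hr in 5% CO2 at 37 °C; ONE-Glo luminescence read after 30 min.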
HT1080 IDH1KD tx = toxicity to HT-1080 IDH1 knockdown cells (counter line); HT-1080 IDH1 knockdown viability, ATP luminescence, 48 h; Potency, µM (titrated, usually from 46.1 µM), inactives show at the top dose activity, negative = toxicity, actives largely listed as cytotoxic; 360,000 compounds, 2% hits;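 further: potency means the concentration at half of the fitted maximal effect; 0% = DMSO wells and -100% = cell-free medium wells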
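HT-1080-IDH1KD cells (IDH1 knocked down), 750/well in RPMI with 5% FBS, treated with compound 48 h at 37 degrees C. Viability by CellTiter-Glo luminescence, normalised to DMSO and no-cell wells; concentration-response curves classed.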
HT1080NT lethal = kills 2HG-producing HT-1080-NT fibrosarcoma cells; HT-1080-NT fibrosarcoma viability, CellTiter-Glo ATP luminescence, 48 h; 360,000 compounds, 1.6% hits; Potency, µM (highest dose often 46.1 µM), without a hit: at the top dose activity, negative = less viability, hits mostly cytotoxic;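 further: NT is the 2HG producing partner of a matched IDH1 knockdown line; potency means the concentration at half of the fitted maximal effect; 0% = DMSO-treated cells and -100% = media-only wells without cells; nearly all actives have a fitted effect of over 55% in size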
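Read-out is CellTiter-Glo luminescence after 10 minutes at room temperature, following 48 hours' compound treatment of HT-1080-NT cells (750 cells/well, RPMI, 5% FBS, 37 degrees C).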
DT40 TDP1 no CPT = qHTS for Inhibitors of human tyrosyl-DNA phosphodiesterase 1 (TDP1): qHTS in cells in absence of CPT; DT40 Tdp1-/- hTDP1 cells, no CPT, ATP luminescence, 48 h; Potency, µM (highest dose often 46.2 µM), for the others: top-dose activity change, negative = growth inhibition, usual class: inhibitors; 420,000 compounds, 15% hits; further: potency means the concentration at half of the fitted maximal effect; nearly all actives have a fitted effect of over 55% in size
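Compound effects on proliferation are scored in DT40 Tdp1-/-;hTDP1 cells in the absence of CPT. ATP levels (CellTiter-Glo luminescence) are recorded after a ≥48 hr, 37 °C incubation.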
IL1B secr inh = blocks inflammasome-driven IL-1 beta release; THP-1 LPS/ATP IL-1B secretion, AlphaLISA, 16 h; hits give low values; activity change, % at 57.5 µM; 360,000 compounds, 4.7% hits; AID 743279; in the data active means activity change below about -50%; inconclusive means mostly about -30% to -49%
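Secreted IL-1B measured by AlphaLISA bead assay after 16 h compound exposure of THP-1 cells; compounds (final up to 57.5 uM) added 1 h before LPS (250 ng/mL) and ATP (1.25 mM) stimulation; lower signal means less secretion.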
DT40 TDP1 CPT = growth inhibition of DT40 Tdp1-/-;hTDP1 cells with camptothecin (screen for TDP1 inhibitors); chicken DT40 Tdp1-/-;hTDP1 cells + 20 nM CPT, ATP luminescence, 48 h; Potency, µM (top dose mostly 46.2 µM), inactives show top-dose activity change, negative = growth inhibition, most hits filed as inhibitors; 420,000 compounds, 12% hits; AID 686979; further: potency means the concentration at half of the fitted maximal effect; nearly all actives have a fitted effect of over 55% in size
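Cell growth measured by CellTiter-Glo luminescence after a minimum 48 h, 37 C compound exposure with 20 nM CPT in Tdp1-knockout DT40 cells stably expressing hTDP1, seeded 400/well; qHTS titration format.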
* = called active by the depositor; ? = inconclusive; . = no result shown; ! = a repeat was not active. This is a sample that favours compounds with a hit; in the whole collection about 19% have one here. Unless noted, the call rests on the fitted dose curve; in most records, active means well fitted curve in the direction sought with a large enough effect; inconclusive means small, poorly fitted or top-dose-only effect, or another doubt; inactive means no such curve, though single readings can be large; an effect the other way counts as inactive or inconclusive. Unless noted, on the % scale 0 is the no-effect control and ±100 the full control effect.

SMILES	ELG1 DNA repair	HT1080 IDH1KD tx	HT1080NT lethal	DT40 TDP1 no CPT	IL1B secr inh	DT40 TDP1 CPT
CC(/C=N/NC(=O)CSc1ccccn1)=C\c1ccc(C(C)C)cc1	?	16%	6%	10µM*	4	?
CON(C)C(=O)CCN(C(=O)OC(C)(C)C)c1ccccc1	22%	2%	11%	-17%	-4	-16%
CC(C)(CNC(=O)c1cccc(S(=O)(=O)Nc2ccc(SC(F)F)cc2)c1)N1CCOCC1	.	-4%	-7%	0%	36	?
N#Cc1cc2c(nc1SCc1ccccc1)CCCCC2	34%	6%	6%	21µM*	15	18µM*
C=CCOC(=O)C1=C(C)NC(SC)=C(C#N)C1c1ccc(OCC)cc1 (configuration not stated)	-28%	?	?	?	-75*!	?
Cn1c(=O)c2c(nc(NC3CCCCC3)n2CC(=O)C23CC4CC(CC(C4)C2)C3)n(C)c1=O	7.3µM*	-12%	-16%	?	-22	?
CN1CCN(S(=O)(=O)c2cccc(C(=O)N(Cc3nnc(-c4ccc(Cl)cc4)o3)C3CC3)c2)CC1	-24%	-11%	-18%	?	?	21µM*
CCN(CC)S(=O)(=O)c1cccc(-c2nnc(SCC(N)=O)n2C)c1	6%	-3%	7%	1%	10	16%
C=CCOc1ccc(C2OC34CCCCC3C(C#N)(C#N)C2(C#N)C(=N)O4)cc1 (configuration not stated)	-2%	9%	16%	6.5µM*	0	13µM*
COc1ccc(C(=O)NCC(=O)Nc2ccc(-c3ccccc3)cc2)cc1	2%	2%	-3%	?	-9	-14%
CC(C)(C)c1csc(NC(=O)CCS(=O)(=O)c2ccc(F)cc2)n1	.	?	-13%	8.2µM*	-5	8.2µM*
CCc1cc(SC#N)cc(C)c1NC(=O)CCl	?	?	?	1.6µM*	-101*	1.5µM*
CC(=O)OCCCNc1cc(SCc2ccco2)c2nonc2c1[N+](=O)[O-]	-2%	-20%	-3%	?	-103*	21µM*
O=C(Oc1cc2oc(=O)cc(-c3ccccc3)c2cc1Cl)C1CCCCC1	16µM*	-6%	-2%	-13%	11	2%
COc1ccc(/C=C2\SC(=S)N(CCC(=O)N3CCCCC3)C2=O)cc1	3%	9%	1%	?	-6	?
Cc1noc(Cn2c(=O)c3ccccc3n(CC(=O)Nc3ccc(C(C)C)cc3)c2=O)n1	.	.	.	16µM*	.	?
CC(C)OCCCn1c(=O)c2ccccc2n2c(CCC(=O)O)nnc12	7%	14%	13%	1%	-11	-3%
CCOc1ccc(CN2CCN(S(=O)(=O)c3ccc(NC(C)=O)cc3)CC2)cc1	?	-30%	-11%	15µM*	-17	?
CCn1c(=O)n(CC)c2cc(N3CCCC3)c(NC(=O)c3ccc(OC)c(Br)c3)cc21	12µM*	0%	-13%	12µM*	-4	16µM*
COc1ccc(F)cc1Cn1nc(C(=O)O)c2ccccc2c1=O	?	-3%	-3%	-30%	8	10%
Cc1ccc([N+](=O)[O-])cc1N=Nc1c(-c2ccc([N+](=O)[O-])cc2)[nH]n(C(N)=S)c1=O	?	?	?	2.9µM*	?	8.2µM*
